Among the test systems are HCT-15 colon; HT29 colon; SNB-75 CNS; SNB-19 CNS; U251 CNS; PC-3 prostate; SK-MEL-5 melanoma; UACC-62 melanoma; LOX IMVI melanoma; SK-MEL-28 melanoma; SK-MEL-2 melanoma; EKVX NSCLC; SN12C renal; UO-31 renal; TK-10 renal; A498 renal; MOLT-4 leukemia.
Common to all, as to assay: NCI-60 one-dose screen, 48 h (100 = growth as untreated, 0 = no growth, -100 = all killed)
The test system of another assay is ACHN renal. The settings on record: 10 µM unless noted.
Another assay relates to CAKI-1 renal. The settings on record: 10 µM unless noted.
For another assay, the system named is CCRF-CEM leukemia. The settings on record: 10 µM unless noted.

“And” between values parts separate entries of the source, which are not always exact repeats. Identical values can stand only once. The panel holds about 83,000 compounds, 20% with a hit somewhere; the sample as a whole holds those more often.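 The test compound was applied at a single concentration to cells in 96-well plates for 48 hours, and percent growth was recorded.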 The source made the active and inactive calls. The calls were made as follows: active = growth percent below 10; inactive = the rest.

In the case of `O=S(=O)(Nc1cc(Sc2cccc3cccnc23)c(O)c2ccccc12)c1ccc(F)cc1`, the growth in the assay with HCT-15 colon (10 µM unless noted) was -42.9% (active); in the assay with HT29 colon (10 µM unless noted) it was -40.9% (active); in the assay with SNB-75 CNS (10 µM unless noted), 63.8% (inactive); with SNB-19 CNS (10 µM unless noted), 42.1% (inactive); in the assay on U251 CNS (10 µM unless noted), 5.35% (active); with PC-3 prostate (10 µM unless noted), 17% (inactive). Moreover, the growth was -40.2% (active) in the assay on SK-MEL-5 melanoma (10 µM unless noted); -26.9% (active) in the assay on UACC-62 melanoma (10 µM unless noted); -60.7% (active) in the assay with LOX IMVI melanoma (10 µM unless noted); -16.2% (active) in the assay on SK-MEL-28 melanoma (10 µM unless noted); 1.64% (active) with SK-MEL-2 melanoma (10 µM unless noted); 37.1% (inactive) in the assay with EKVX NSCLC (10 µM unless noted). Moreover, the growth in the assay with SN12C renal (10 µM unless noted) was -15% (active); with UO-31 renal (10 µM unless noted) it was -11.2% (active); with TK-10 renal (10 µM unless noted) it was 17.1% (inactive); in the assay on ACHN renal, 0.351% (active); in the assay on CAKI-1 renal it was 11.9% (inactive); in the assay on A498 renal (10 µM unless noted), 70.4% (inactive). Further, the growth is 5.42% (active) in the assay on CCRF-CEM leukemia and -18.4% (active) in the assay with MOLT-4 leukemia (10 µM unless noted).
With `FC(F)(F)Sc1ccc(/C=C/c2cc(/C=C/c3ccc(SC(F)(F)F)cc3)n(-c3ccccc3)n2)cc1`, the growth in the assay with HCT-15 colon (10 µM unless noted) was 100% (inactive); in the assay with HT29 colon (10 µM unless noted), 95.3% (inactive); with SNB-75 CNS (10 µM unless noted) it was 82% (inactive); in the assay with SNB-19 CNS (10 µM unless noted), 92.6% (inactive); in the assay with U251 CNS (10 µM unless noted), 90.4% (inactive); in the assay on PC-3 prostate (10 µM unless noted), 84.2% (inactive). The growth with SK-MEL-5 melanoma (10 µM unless noted) is 98.3% (inactive); with UACC-62 melanoma (10 µM unless noted), 84.5% (inactive); with LOX IMVI melanoma (10 µM unless noted), 97.1% (inactive); in the assay on SK-MEL-28 melanoma (10 µM unless noted), 109% (inactive); in the assay on SK-MEL-2 melanoma (10 µM unless noted), 101% (inactive); in the assay with EKVX NSCLC (10 µM unless noted), 93.9% (inactive). The growth in the assay on SN12C renal (10 µM unless noted) was 100% (inactive); with UO-31 renal (10 µM unless noted), 76.7% (inactive); in the assay with TK-10 renal (10 µM unless noted), 100% (inactive); in the assay with ACHN renal, 93.9% (inactive); in the assay with CAKI-1 renal it was 78.5% (inactive); in the assay on A498 renal (10 µM unless noted) it was 86.8% (inactive). For the same compound, the growth in the assay with CCRF-CEM leukemia is 94.7% (inactive); in the assay with MOLT-4 leukemia (10 µM unless noted) it was 95.6% (inactive).
Consider `CC(=O)/C=C/c1ccc(N(CCO)Cc2ccc(C(C)(C)C)cc2)cc1`, for which the growth is 62.5% (inactive) with HCT-15 colon (10 µM); -83% (active) in the assay with HCT-15 colon (100 µM); 59.4% (inactive) in the assay on HT29 colon (10 µM); -81.5% (active) in the assay on HT29 colon (100 µM); 76.3% (inactive) with SNB-75 CNS (10 µM); -92.3% (active) in the assay on SNB-75 CNS (100 µM). The growth with SNB-19 CNS (10 µM) was 102% (inactive); in the assay with SNB-19 CNS (100 µM) it was -89.9% (active); in the assay on U251 CNS (10 µM), 75.9% (inactive); in the assay on U251 CNS (100 µM) it was -100% (active); in the assay with PC-3 prostate (10 µM), 66% (inactive); with PC-3 prostate (100 µM), -90.3% (active). The growth is 70% (inactive) with SK-MEL-5 melanoma (10 µM); -99.5% (active) in the assay on SK-MEL-5 melanoma (100 µM); 76.5% (inactive) with UACC-62 melanoma (10 µM); -86.3% (active) with UACC-62 melanoma (100 µM); 62.4% (inactive) with LOX IMVI melanoma (10 µM); -100% (active) in the assay with LOX IMVI melanoma (100 µM). Besides, the growth in the assay on SK-MEL-28 melanoma (10 µM) is 89.1% (inactive); in the assay on SK-MEL-28 melanoma (100 µM) it was -90.7% (active); in the assay on SK-MEL-2 melanoma (10 µM), 93.3% (inactive); with SK-MEL-2 melanoma (100 µM), -75.2% (active); in the assay on EKVX NSCLC (10 µM), 57.4% (inactive); in the assay on EKVX NSCLC (100 µM), -86.5% (active). In addition, the growth in the assay on SN12C renal (10 µM) is 73% (inactive); with SN12C renal (100 µM), -86.4% (active); in the assay with UO-31 renal (10 µM) it was 47.2% (inactive); in the assay on UO-31 renal (100 µM) it was -100% (active); in the assay on TK-10 renal (10 µM) it was 96.7% (inactive); with TK-10 renal (100 µM), -96.7% (active). Besides, the growth is 80.5% (inactive) in the assay with ACHN renal; 78.6% (inactive) in the assay with A498 renal (10 µM); -98.3% (active) in the assay on A498 renal (100 µM); -47.9% [100 µM] (active) in the assay with CCRF-CEM leukemia; 54% (inactive) in the assay with MOLT-4 leukemia (10 µM); -47.4% (active) in the assay on MOLT-4 leukemia (100 µM).
As to `NS(=O)(=O)OCC1OC(n2cnc3cncnc32)C(O)C1O` (stereo unspecified), the growth with HCT-15 colon (10 µM unless noted) was 22% [0.1 µM] (inactive) and 8.65% [0.1 µM] (active); in the assay with HT29 colon (10 µM unless noted), 13.7% [0.1 µM] (inactive) and 14.3% [0.1 µM] (inactive); with SNB-75 CNS (10 µM unless noted), 32.3% [0.1 µM] (inactive) and 40.4% [0.1 µM] (inactive); in the assay on SNB-19 CNS (10 µM unless noted), -4.22% [0.1 µM] (active) and 0.183% [0.1 µM] (active); with U251 CNS (10 µM unless noted), -11.8% [0.1 µM] (active); with PC-3 prostate (10 µM unless noted), 21% [0.1 µM] (inactive) and 17.8% [0.1 µM] (inactive). For the same compound, the growth in the assay with SK-MEL-5 melanoma (10 µM unless noted) is 49.4% [0.1 µM] (inactive); in the assay on UACC-62 melanoma (10 µM unless noted) it was 44.2% [0.1 µM] (inactive) and 42.4% [0.1 µM] (inactive); in the assay on LOX IMVI melanoma (10 µM unless noted), 5.02% [0.1 µM] (active) and 5.99% [0.1 µM] (active); in the assay with SK-MEL-28 melanoma (10 µM unless noted), 38.5% [0.1 µM] (inactive) and 37.4% [0.1 µM] (inactive); in the assay with SK-MEL-2 melanoma (10 µM unless noted) it was 30.5% [0.1 µM] (inactive) and 21.3% [0.1 µM] (inactive); with EKVX NSCLC (10 µM unless noted), 69.5% [0.1 µM] (inactive). Further, the growth with SN12C renal (10 µM unless noted) is -10.2% [0.1 µM] (active) and -29.3% [0.1 µM] (active); in the assay with UO-31 renal (10 µM unless noted), -2.13% [0.1 µM] (active) and 19.4% [0.1 µM] (inactive); in the assay on TK-10 renal (10 µM unless noted), 18.5% [0.1 µM] (inactive) and 13% [0.1 µM] (inactive); in the assay with ACHN renal, 13.3% [0.1 µM] (inactive) and 14.6% [0.1 µM] (inactive); in the assay with CAKI-1 renal, -34.9% [0.1 µM] (active) and 8.16% [0.1 µM] (active); with A498 renal (10 µM unless noted), -5.51% [0.1 µM] (active) and -5.14% [0.1 µM] (active). In addition, the growth is 11.4% [0.1 µM] (inactive) and -1.11% [0.1 µM] (active) in the assay with CCRF-CEM leukemia; 0.572% [0.1 µM] (active) and -5.43% [0.1 µM] (active) with MOLT-4 leukemia (10 µM unless noted).
Regarding `CC[C@]12CN3CCc4c([nH]c5ccccc45)[C@@](C(=O)OC)(c4cc5c(cc4OC)N(C)[C@H]4[C@@](O)(C(=O)OC)[C@H](OC(C)=O)[C@]6(CC)C=CCN7CC[C@]54[C@@H]76)CC(C3)[C@H]1O2` (stereo partly specified), the growth was 29% (inactive) in the assay with HCT-15 colon (10 µM unless noted); 2.74% (active) in the assay on HT29 colon (10 µM unless noted); -2.51% (active) in the assay with SNB-75 CNS (10 µM unless noted); 26.9% (inactive) with SNB-19 CNS (10 µM unless noted); 16% (inactive) with U251 CNS (10 µM unless noted); 15.5% (inactive) in the assay on PC-3 prostate (10 µM unless noted). The growth was -26.4% (active) in the assay with SK-MEL-5 melanoma (10 µM unless noted); 26.6% (inactive) in the assay with UACC-62 melanoma (10 µM); 94.4% (inactive) and -98.3% (active) in the assay with UACC-62 melanoma (100 µM); 19.5% (inactive) in the assay with LOX IMVI melanoma (10 µM unless noted); 60.2% (inactive) in the assay with SK-MEL-28 melanoma (10 µM unless noted); 31% (inactive) with SK-MEL-2 melanoma (10 µM unless noted). The growth with EKVX NSCLC (10 µM unless noted) is 28.4% (inactive); in the assay with SN12C renal (10 µM unless noted), 29.1% (inactive); with UO-31 renal (10 µM unless noted), 32.8% (inactive); in the assay on TK-10 renal (10 µM), 27.6% (inactive); with TK-10 renal (100 µM) it was 88% (inactive) and -96.5% (active); with CAKI-1 renal it was 38.9% (inactive). Moreover, the growth in the assay with CCRF-CEM leukemia is 5.37% (active); with MOLT-4 leukemia (10 µM unless noted) it was 25.7% (inactive).

The record behind these values is PubChem BioAssay (NCI).
